# Where “and” joins values, the source holds several entries; their conditions need not be identical. Equal entries are not always repeated. Calls of active or inactive are those of the source.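 Rule for the calls, unless noted: active = normalized viability below 100% at a tested concentration; inactive = the rest.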
# Experiments:
# [1] = stimulators of nuclear beta-catenin in C2C12, primary screen, imaging, WNT3A-conditioned medium, mouse C2C12, NPC library (AID 1117326; in the data active = nuclear beta-catenin stimulation mostly above about 4.2%, no sharp cut-off; inactive = mostly below about 10%); conditions: stronger effect = higher value
# [2] = stimulators of insulin release from INS-1E, primary screen, cell-based, 5 mM glucose, NPC library (AID 1117329;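 active = compound raises insulin release from rat beta cells at 5 mM glucose, no numeric limit stated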); conditions: rat INS-1E insulin secretion, at 10 µM, stronger effect = higher value
# [3] = growth inhibition of GSK3B-pretreated HCT116 cells – cell-based, CellTiter-Glo, 0.2 to 20 µM (AID 1117336;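 active = compounds lowering colon cancer cell viability after pretreatment blocking the GSK3B kinase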); conditions: HCT116 viability after GSK3B inhibitor, at 20 µM, stronger effect = higher value
# [4] = inhibition of endothelial tube formation, primary screen, imaging, VEGF stimulated, CD31 staining, tube area, NPC library (AID 1117340;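 active = compound that reduces growth-factor-driven endothelial tube area in a mixed cell culture, no cutoff stated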); conditions: VEGF-stimulated ADSC/ECFC co-culture, at 10 µM, stronger effect = higher value
# [5] = glucagon-like peptide 1 release enhancers, primary assay, NCI-H716 cell line, NPC library (AID 1117341;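 active = compound raises GLP1 secretion from the human gut endocrine cells, with no numeric limit stated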); conditions: NCI-H716 cells, at 10 µM, stronger effect = higher value
# [6] = HCT116 colon cancer cell growth inhibition, primary screen, CellTiter-Glo luminescence, NPC library (AID 1117342;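 active = compounds that lower survival of HCT116 colon cancer cells in the luminescence readout, no numeric limit stated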); conditions: at 20 µM (top of the series)
# [7] = CellTiter-Glo luminescent readout of SW480 viability loss, NPC library primary (AID 1117343;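 active = compounds that lower viability of the colon cancer cells in the luminescence readout, with no numeric limit stated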); conditions: CellTiter-Glo luminescence; at 20 µM (top of the series) unless noted
# [8] = decreased DLD-1 cellular survival, CellTiter-Glo luminescent readout, NPC compound collection, primary HTS (AID 1117346;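 active = compounds that lower survival of DLD-1 colon cancer cells in the luminescence readout, no cutoff given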); conditions: DLD-1 viability, CellTiter-Glo luminescence; at 20 µM (top of the series)
# [9] = differential killing of epithelial or mesenchymal cells, primary screen, imaging, PC-3E GFP, TEM4-18 mCherry, co-culture (AID 1345086;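 active = compounds killing one labelled cell type while sparing the other, by normalised counts and ratio limits, not self-fluorescent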;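 for all read-outs here: cells exposed to compound for 72 h before imaging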;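 for red/green cell ratio (normalised): normalised mesenchymal count divided by normalised epithelial count so high means epithelial killing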); conditions: imaging cell counts, at 1 µM; for red/green cell ratio (normalised): actives lie on both sides, counts scaled to control wells, 1 = unselective
# [10] = LFS_MB_P medulloblastoma growth inhibition, cell-based, chromothripsis tumors, cisplatin or BGB combos (AID 1671449; in the data active = inhibition above about 80%;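 note: cells exposed for 96 hours; 0% = vehicle DMSO and 100% = killing by high DMSO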); conditions: LFS_MB_P medulloblastoma cells
# [11] = HDN33 neuroblastoma growth inhibition, cell-based, chromothripsis tumors, cisplatin or BGB combos (AID 1671450; in the data active = inhibition above about 80%;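 note: cells exposed to compound for four days; 0% = vehicle DMSO and 100% = cell killing by high DMSO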); conditions: HDN33 neuroblastoma cells, stronger effect = higher value
# [12] = ICB984 medulloblastoma cell growth inhibition, synergistic combos for chromothripsis tumors, cisplatin or BGB combos (AID 1671451; call rule not given here;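 note: cells exposed for 96 hours before readout; 0% = vehicle DMSO and 100% = killing by high DMSO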); conditions: ICB984 medulloblastoma cells, drug combinations, stronger effect = higher value
# [13] = HTB85 osteosarcoma cell growth inhibition, synergistic combos for chromothripsis tumors, BGB or cisplatin IC20 combos (AID 1671453; in the data active = inhibition above about 80%;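 note: cells exposed for 96 hours before readout; 0% = vehicle DMSO and 100% = high DMSO killing control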); conditions: HTB85 osteosarcoma cells, drug combinations, stronger effect = higher value
# [14] = MDA-MB-436 breast carcinoma cell growth inhibition, synergistic combos for chromothripsis tumors, BGB or cisplatin combos (AID 1671458; call rule not given here;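 note: cells exposed for 96 hours; 0% = vehicle DMSO and 100% = killing by high DMSO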); conditions: MDA-MB-436 breast carcinoma growth inhibition, drug combinations, stronger effect = higher value
# [15] = sensitizers of A549 cells to miR-34 induction, primary screen, imaging, A549 dox-inducible miR-34, nuclei and caspase counts (AID 1347080;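 active = compounds whose cell count with miR-34 switched on is under 0.7 times the count with it off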); conditions: A549 miR-34 inducible, Hoechst nuclei count, 48 h
# [16] = survival rescue of mitochondrial mutant cells in low glucose, primary screen, MELAS cybrids, Rieske KO mouse fibroblasts, CellTiter-Glo (AID 1508586;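 active = mean z-score across replicates of 1.96 or higher in either the MELAS or the Rieske mutant cell line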;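 note: z relative to plate mean and SD of compound and empty wells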)
# [17] = ovarian cancer cell viability with rucaparib, profiling panel, oncology-focused library, rucaparib conditional (AID 1508598); conditions: patient-derived ovarian cancer cells, CellTiter-Glo viability, 144 h, stronger effect = lower value
# [18] = measured here: epithelial PC-3E GFP cell survival
# [19] = measured here: mesenchymal TEM4-18 mCherry cell survival
smiles,measurement,setting,value
CN1CCN(c2c(F)cc3c(=O)c(C(=O)O)cn4c3c2OCN4C)CC1,nuclear beta-catenin stimulation,[1]; at 10 µM,-0.6% (inactive)
same,nuclear beta-catenin stimulation,"[1]; stimulation, at 2 µM",-2.1%
same,insulin secretion stimulation,[2],-0.9% (inactive)
same,viability decrease,[3],7.3% (inactive)
same,tube area decrease,[4],-6.4% (inactive)
same,GLP1 secretion stimulation,[5],-0.1% (inactive)
same,inhibition of viability,[6],1.5% (inactive)
same,viability decrease (inhibition),[7],-15.8% (inactive)
same,viability decrease (inhibition),[8],-5% (inactive)
same,red/green cell ratio (normalised),[9],0.85 (inactive)
same,normalised cell number,[9]; [18],1.17
same,normalised cell number,[9]; [19],1
same,inhibition,"[10]; at 0.5 µM, stronger effect = higher value",-17.7% (inactive)
same,inhibition,"[10]; measured here: combination with BGB IC20, at 0.005 µM",-16.9%
same,inhibition,"[10]; measured here: combination with BGB IC40, at 0.005 µM",-17.4%
same,inhibition,"[10]; measured here: combination with BGB IC40, at 0.05 µM",-36.9%
same,inhibition,"[10]; measured here: combination with cisplatin, at 0.5 µM, stronger effect = higher value",-51.4%
same,inhibition,"[10]; measured here: combination with cisplatin, at 5 µM, stronger effect = higher value",-32.3%
same,inhibition,"[11]; BGB combo, at 5 µM",5.71%
same,inhibition,[11]; at 0.5 µM,-7.25% (inactive)
same,inhibition,"[11]; cisplatin combo, at 5 µM",-1.82%
same,inhibition,"[11]; measured here: with BGB IC20 combination, at 0.5 µM",5.2%
same,inhibition,"[11]; measured here: with cisplatin IC20 combination, at 0.5 µM",-12.1%
same,inhibition,"[11]; single agent, at 5 µM",-9.4%
same,inhibition,"[12]; BGB IC20 combo, at 0.005 µM",9.65%
same,inhibition,"[12]; BGB IC40 combo, at 0.005 µM",-1.21%
same,inhibition,"[12]; BGB IC40 combo, at 0.05 µM",1.28%
same,inhibition,[12]; at 0.5 µM,-28.8% (inactive)
same,inhibition,"[12]; cisplatin combo, at 0.05 µM",-1.48%
same,inhibition,"[12]; cisplatin combo, at 0.5 µM",-25.3%
same,inhibition,"[12]; cisplatin combo, at 5 µM",-7.68%
same,inhibition,"[12]; measured here: 5 uM single agent, at 5 µM",-17.3%
same,inhibition,[13]; at 0.5 µM,-12.7% (inactive)
same,inhibition,"[13]; measured here: with BGB IC20, at 0.5 µM",-22.2%
same,inhibition,"[13]; measured here: with BGB IC20, at 5 µM",-21.7%
same,inhibition,"[13]; measured here: with cisplatin IC20, at 0.5 µM",-26.4%
same,inhibition,"[13]; measured here: with cisplatin IC20, at 5 µM",-29.4%
same,inhibition,"[13]; single agent, at 5 µM",-8.81%
same,inhibition,[14]; at 0.5 µM,-16.5% (inactive)
same,inhibition,"[14]; measured here: BGB combination, at 0.5 µM",-13.3%
same,inhibition,"[14]; measured here: BGB combination, at 5 µM",-9.95%
same,inhibition,"[14]; measured here: cisplatin combination, at 0.5 µM",-29.6%
same,inhibition,"[14]; measured here: cisplatin combination, at 5 µM",-33.2%
COc1cc2ncnc(Nc3ccc(F)c(Cl)c3)c2cc1OCCCN1CCOCC1,nuclear beta-catenin stimulation,[1]; at 10 µM,78.2% (active)
same,nuclear beta-catenin stimulation,"[1]; stimulation, at 2 µM",2.5%
same,insulin secretion stimulation,[2],0.7% (inactive)
same,viability decrease,[3],44.5% (inactive)
same,tube area decrease,[4],65.5% (active)
same,GLP1 secretion stimulation,[5],-2.9% (inactive)
same,inhibition of viability,[6],98.7% (active)
same,viability decrease (inhibition),[7],101% (active)
same,viability decrease (inhibition),[8],98.1% (active)
same,red/green cell ratio (normalised),[9],1.15 (inactive)
same,normalised cell number,[9]; [18],0.79
same,normalised cell number,[9]; [19],0.91
same,fold change,"[15]; stronger effect = lower value, cell number ratio, induced over uninduced",0.786 (inactive) and 0.938 (inactive) and 0.793 (inactive)
same,fold change,[15]; measured here: relative caspase fold change +Dox/-Dox,1.64 and 1.38 and 1.39
same,cell count,"[15]; measured here: total cells with miR-34 induction, stronger effect = lower value",4800 and 6990 and 6580
same,cell count,[15]; measured here: total cells without miR-34 induction,6110 and 7460 and 8300
same,z-score,"[16]; MELAS cybrid survival, CellTiter-Glo 48 h, stronger effect = higher value",-0.609 (inactive) and 0.334 and 0.781 (inactive)
same,z-score,"[16]; Rieske KO mouse fibroblast survival, CellTiter-Glo 72 h",-0.845 and 2.09 and 1.88
same,viability,"[17]; at 0.000305 µM, OCI-C5x cells, with rucaparib 10 µM, 100% = cells with rucaparib alone",94.6% (active)
same,viability,"[17]; at 0.000305 µM, OCI-C5x cells, without rucaparib",94.5% (active)
same,viability,"[17]; at 0.000305 µM, OCI-P5x cells, with rucaparib 20 µM, 100% = cells with rucaparib alone",100% (inactive)
same,viability,"[17]; at 0.000305 µM, OCI-P5x cells, without rucaparib",100% (inactive)
same,viability,"[17]; at 0.00122 µM, OCI-C5x cells, with rucaparib 10 µM, 100% = cells with rucaparib alone",98.1% (active)
same,viability,"[17]; at 0.00122 µM, OCI-C5x cells, without rucaparib",93.8% (active)
same,viability,"[17]; at 0.00122 µM, OCI-P5x cells, with rucaparib 20 µM, 100% = cells with rucaparib alone",106% (inactive)
same,viability,"[17]; at 0.00122 µM, OCI-P5x cells, without rucaparib",100% (inactive)
same,viability,"[17]; at 0.00488 µM, OCI-C5x cells, with rucaparib 10 µM, 100% = cells with rucaparib alone",95.1% (active)
same,viability,"[17]; at 0.00488 µM, OCI-C5x cells, without rucaparib",102% (inactive)
same,viability,"[17]; at 0.00488 µM, OCI-P5x cells, with rucaparib 20 µM, 100% = cells with rucaparib alone",95.6% (active)
same,viability,"[17]; at 0.00488 µM, OCI-P5x cells, without rucaparib",100% (inactive)
same,viability,"[17]; at 0.0195 µM, OCI-C5x cells, with rucaparib 10 µM, 100% = cells with rucaparib alone",109% (inactive)
same,viability,"[17]; at 0.0195 µM, OCI-C5x cells, without rucaparib",98% (active)
same,viability,"[17]; at 0.0195 µM, OCI-P5x cells, with rucaparib 20 µM, 100% = cells with rucaparib alone",98.7% (active)
same,viability,"[17]; at 0.0195 µM, OCI-P5x cells, without rucaparib",96.3% (active)
same,viability,"[17]; at 0.0781 µM, OCI-C5x cells, with rucaparib 10 µM, 100% = cells with rucaparib alone",101% (inactive)
same,viability,"[17]; at 0.0781 µM, OCI-C5x cells, without rucaparib",92% (active)
same,viability,"[17]; at 0.0781 µM, OCI-P5x cells, with rucaparib 20 µM, 100% = cells with rucaparib alone",98.6% (active)
same,viability,"[17]; at 0.0781 µM, OCI-P5x cells, without rucaparib",100% (active)
same,viability,"[17]; at 0.313 µM, OCI-C5x cells, with rucaparib 10 µM, 100% = cells with rucaparib alone",101% (inactive)
same,viability,"[17]; at 0.313 µM, OCI-C5x cells, without rucaparib",99.7% (active)
same,viability,"[17]; at 0.313 µM, OCI-P5x cells, with rucaparib 20 µM, 100% = cells with rucaparib alone",88.2% (active)
same,viability,"[17]; at 0.313 µM, OCI-P5x cells, without rucaparib",101% (inactive)
same,viability,"[17]; at 1.25 µM, OCI-C5x cells, with rucaparib 10 µM, 100% = cells with rucaparib alone",103% (inactive)
same,viability,"[17]; at 1.25 µM, OCI-C5x cells, without rucaparib",94.5% (active)
same,viability,"[17]; at 1.25 µM, OCI-P5x cells, with rucaparib 20 µM, 100% = cells with rucaparib alone",98.4% (active)
same,viability,"[17]; at 1.25 µM, OCI-P5x cells, without rucaparib",97.2% (active)
same,viability,"[17]; at 5 µM, OCI-C5x cells, with rucaparib 10 µM, 100% = cells with rucaparib alone",56.7% (active)
same,viability,"[17]; at 5 µM, OCI-C5x cells, without rucaparib",72% (active)
same,viability,"[17]; at 5 µM, OCI-P5x cells, with rucaparib 20 µM, 100% = cells with rucaparib alone",86.8% (active)
same,viability,"[17]; at 5 µM, OCI-P5x cells, without rucaparib",99.3% (active)
